In PMC7862700, “An all-to-all approach to the identification of sequence-specific readers for epigenetic DNA modifications on cytosine” one finds binding signal data, which are given here for one sequence.

Common to all, as to experiment: DAPPL (digital affinity profiling via proximity ligation, sequencing); 10 mM Tris-HCl pH 7.5, 50 mM NaCl, 1 mM DTT, 4% glycerol, room temperature, 30 min; GST-TFs on glutathione beads, 16-mer random dsDNA library, 0.1% formaldehyde crosslink after washing; high values mean tight binding
The target in one test is T1, FLI1 (Homo sapiens, UniProt Q01543 1-452).
T1 sequence: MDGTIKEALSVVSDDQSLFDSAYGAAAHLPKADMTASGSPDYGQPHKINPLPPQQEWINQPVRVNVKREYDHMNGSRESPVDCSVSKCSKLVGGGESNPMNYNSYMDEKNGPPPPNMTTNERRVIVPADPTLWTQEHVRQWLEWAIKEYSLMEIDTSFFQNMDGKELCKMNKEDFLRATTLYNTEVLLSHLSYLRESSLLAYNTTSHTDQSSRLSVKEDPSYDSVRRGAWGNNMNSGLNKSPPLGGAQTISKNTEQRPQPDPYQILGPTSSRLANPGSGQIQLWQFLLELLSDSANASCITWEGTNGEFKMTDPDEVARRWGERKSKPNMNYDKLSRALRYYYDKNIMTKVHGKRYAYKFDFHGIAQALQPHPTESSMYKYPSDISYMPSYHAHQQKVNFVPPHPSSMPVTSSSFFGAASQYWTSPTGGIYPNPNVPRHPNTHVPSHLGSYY
The following applies: protein: recombinant; tags: N-terminal GST; dsDNA, one strand shown. The essentials: (§1)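 Binding signal is given per hexamer as its read frequency for a factor divided by its frequency in the tag-only sample. GST-fused human transcription factors were expressed in yeast, captured on glutathione beads, barcoded with DNA and pooled with that sample, then incubated with 200 nmole of a 16-mer random double-stranded DNA library in Tris/NaCl/DTT/glycerol buffer for 30 min at room temperature. The pools were then washed, crosslinked, proximity-ligated, amplified by PCR and sequenced on an Illumina NextSeq500.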

The next test addresses T2, ELK1 (Homo sapiens, UniProt P19419 1-428).
T2 sequence: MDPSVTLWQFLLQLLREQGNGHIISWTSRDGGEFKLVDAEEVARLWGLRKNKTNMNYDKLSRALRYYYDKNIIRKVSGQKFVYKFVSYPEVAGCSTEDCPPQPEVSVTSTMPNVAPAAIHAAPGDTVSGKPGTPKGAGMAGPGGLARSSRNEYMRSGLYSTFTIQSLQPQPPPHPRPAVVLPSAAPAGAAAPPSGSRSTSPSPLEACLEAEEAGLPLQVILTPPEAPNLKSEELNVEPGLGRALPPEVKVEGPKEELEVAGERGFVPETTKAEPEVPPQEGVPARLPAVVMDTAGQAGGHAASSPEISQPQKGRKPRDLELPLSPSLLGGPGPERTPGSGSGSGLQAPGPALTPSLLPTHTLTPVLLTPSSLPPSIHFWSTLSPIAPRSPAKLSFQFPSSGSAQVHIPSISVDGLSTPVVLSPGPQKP
The following applies: protein: recombinant; tags: N-terminal GST; dsDNA, one strand shown. The essentials: as §1

In a further test the target is T3, GABPA (Homo sapiens, UniProt Q06546 1-454).
T3 sequence: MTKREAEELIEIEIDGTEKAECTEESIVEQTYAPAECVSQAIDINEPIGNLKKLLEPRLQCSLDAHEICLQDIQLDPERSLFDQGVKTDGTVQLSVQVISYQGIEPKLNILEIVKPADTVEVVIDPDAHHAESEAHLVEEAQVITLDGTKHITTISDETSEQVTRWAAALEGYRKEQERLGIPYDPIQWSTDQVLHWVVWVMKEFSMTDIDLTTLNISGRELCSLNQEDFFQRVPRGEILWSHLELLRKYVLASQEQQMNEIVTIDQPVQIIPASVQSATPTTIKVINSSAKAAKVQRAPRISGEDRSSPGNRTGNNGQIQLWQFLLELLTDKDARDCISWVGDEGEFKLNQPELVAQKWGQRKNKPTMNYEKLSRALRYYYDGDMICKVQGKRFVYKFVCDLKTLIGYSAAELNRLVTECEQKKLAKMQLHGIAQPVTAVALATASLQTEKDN
Conditions: protein: recombinant; tags: N-terminal GST; dsDNA, one strand shown. The essentials: as §1

For a further test, the target named is T4, ERG (Homo sapiens, UniProt P11308 1-479).
T4 sequence: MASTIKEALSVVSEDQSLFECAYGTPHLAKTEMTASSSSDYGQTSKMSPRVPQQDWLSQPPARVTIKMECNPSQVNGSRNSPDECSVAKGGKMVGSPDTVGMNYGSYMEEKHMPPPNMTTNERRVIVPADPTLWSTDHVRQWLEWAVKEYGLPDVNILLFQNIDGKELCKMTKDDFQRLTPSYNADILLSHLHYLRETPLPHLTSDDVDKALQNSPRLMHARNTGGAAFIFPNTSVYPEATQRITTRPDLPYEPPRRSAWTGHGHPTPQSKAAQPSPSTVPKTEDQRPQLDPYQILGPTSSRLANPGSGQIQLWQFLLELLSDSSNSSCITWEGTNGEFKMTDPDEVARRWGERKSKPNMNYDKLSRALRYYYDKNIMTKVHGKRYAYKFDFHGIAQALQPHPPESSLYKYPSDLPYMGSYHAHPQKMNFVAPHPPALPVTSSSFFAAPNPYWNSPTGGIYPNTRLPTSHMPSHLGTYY
The following applies: protein: recombinant; tags: N-terminal GST; dsDNA, one strand shown. The procedure, abridged:
as §1

A further test concerns the target ELF1 (Homo sapiens, UniProt P32519 1-619). Conditions: protein: recombinant; tags: N-terminal GST; dsDNA, one strand shown. The essentials: as §1
For a further test, the target named is T5, EHF (Homo sapiens, UniProt Q9NZC4 1-300).
T5 sequence: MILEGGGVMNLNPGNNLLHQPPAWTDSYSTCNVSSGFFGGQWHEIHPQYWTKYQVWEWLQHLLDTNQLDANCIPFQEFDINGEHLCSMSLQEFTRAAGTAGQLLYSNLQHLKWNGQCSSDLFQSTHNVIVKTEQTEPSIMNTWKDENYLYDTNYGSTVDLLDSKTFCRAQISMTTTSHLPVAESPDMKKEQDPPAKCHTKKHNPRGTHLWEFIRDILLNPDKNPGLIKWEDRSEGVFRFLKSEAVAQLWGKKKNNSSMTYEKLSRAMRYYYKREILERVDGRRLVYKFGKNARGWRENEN
The following applies: protein: recombinant; tags: N-terminal GST; dsDNA, one strand shown. The essentials: as §1

Another test has as its target SPI1 (Homo sapiens, UniProt P17947 1-270). The following applies: protein: recombinant; tags: N-terminal GST; dsDNA, one strand shown. The essentials:
as §1

The target in the next test is SPIB (Homo sapiens, UniProt Q01892 1-262). The following applies: protein: recombinant; tags: N-terminal GST; dsDNA, one strand shown. The procedure, abridged: as §1
Chain of SPIB (Q01892 whole entry): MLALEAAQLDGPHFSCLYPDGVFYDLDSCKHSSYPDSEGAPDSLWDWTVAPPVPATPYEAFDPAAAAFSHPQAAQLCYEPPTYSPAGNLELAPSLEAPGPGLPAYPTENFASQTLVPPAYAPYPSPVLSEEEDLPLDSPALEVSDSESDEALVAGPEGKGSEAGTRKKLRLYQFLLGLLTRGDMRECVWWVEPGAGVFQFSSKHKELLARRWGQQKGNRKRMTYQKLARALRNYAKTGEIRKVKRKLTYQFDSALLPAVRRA
In the next test the target is T6, ELK3 (Homo sapiens, UniProt P41970 1-407).
T6 sequence: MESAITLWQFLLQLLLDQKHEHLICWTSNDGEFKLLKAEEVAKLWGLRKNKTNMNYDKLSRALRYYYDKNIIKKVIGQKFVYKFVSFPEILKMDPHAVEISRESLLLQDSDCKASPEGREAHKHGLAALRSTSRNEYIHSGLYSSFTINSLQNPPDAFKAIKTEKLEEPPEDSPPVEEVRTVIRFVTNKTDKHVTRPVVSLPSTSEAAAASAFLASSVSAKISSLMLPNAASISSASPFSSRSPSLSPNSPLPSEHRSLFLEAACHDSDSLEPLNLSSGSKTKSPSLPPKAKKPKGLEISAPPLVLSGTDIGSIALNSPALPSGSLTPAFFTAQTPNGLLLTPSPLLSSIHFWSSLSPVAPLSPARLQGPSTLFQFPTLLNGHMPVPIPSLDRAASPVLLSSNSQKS
Conditions: protein: recombinant; tags: N-terminal GST; dsDNA, one strand shown. The procedure, abridged: as §1

Another test addresses T7, FEV (Homo sapiens, UniProt Q99581 1-238).
T7 sequence: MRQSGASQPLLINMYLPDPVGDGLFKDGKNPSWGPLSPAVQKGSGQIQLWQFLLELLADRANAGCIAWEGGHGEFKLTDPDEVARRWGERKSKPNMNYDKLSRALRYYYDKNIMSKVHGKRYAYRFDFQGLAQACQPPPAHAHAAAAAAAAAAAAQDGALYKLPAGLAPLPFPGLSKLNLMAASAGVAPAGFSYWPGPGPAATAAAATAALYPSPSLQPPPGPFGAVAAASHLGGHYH
Conditions: protein: recombinant; tags: N-terminal GST; dsDNA, one strand shown. The procedure, abridged:
as §1

Another test addresses ETV5 (Homo sapiens, UniProt P41161 1-510). Conditions: protein: recombinant; tags: N-terminal GST; dsDNA, one strand shown. The procedure, abridged: as §1
Another test addresses HSF1 (Homo sapiens, UniProt Q00613 1-529). Conditions: protein: recombinant; tags: N-terminal GST; chain copies: 3; dsDNA, one strand shown. The procedure, abridged: as §1
Another test deals with T8, SPIC (Homo sapiens, UniProt Q8N5J4 1-248).
T8 sequence: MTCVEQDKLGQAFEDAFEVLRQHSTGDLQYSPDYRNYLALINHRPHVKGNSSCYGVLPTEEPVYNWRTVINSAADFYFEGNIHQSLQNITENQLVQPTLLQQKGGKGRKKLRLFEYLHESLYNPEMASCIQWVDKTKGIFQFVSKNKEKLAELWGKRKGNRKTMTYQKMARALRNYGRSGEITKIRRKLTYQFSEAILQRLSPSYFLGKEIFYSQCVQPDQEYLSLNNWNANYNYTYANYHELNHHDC
The following applies: protein: recombinant; tags: N-terminal GST; dsDNA, one strand shown. The procedure, abridged:
as §1

The next test has as its target ELF4 (Homo sapiens, UniProt Q99607 1-663). The following applies: protein: recombinant; tags: N-terminal GST; dsDNA, one strand shown. The procedure, abridged:
as §1

The target in another test is T9, ELK4 (Homo sapiens, UniProt P28324-2 1-405).
T9 sequence: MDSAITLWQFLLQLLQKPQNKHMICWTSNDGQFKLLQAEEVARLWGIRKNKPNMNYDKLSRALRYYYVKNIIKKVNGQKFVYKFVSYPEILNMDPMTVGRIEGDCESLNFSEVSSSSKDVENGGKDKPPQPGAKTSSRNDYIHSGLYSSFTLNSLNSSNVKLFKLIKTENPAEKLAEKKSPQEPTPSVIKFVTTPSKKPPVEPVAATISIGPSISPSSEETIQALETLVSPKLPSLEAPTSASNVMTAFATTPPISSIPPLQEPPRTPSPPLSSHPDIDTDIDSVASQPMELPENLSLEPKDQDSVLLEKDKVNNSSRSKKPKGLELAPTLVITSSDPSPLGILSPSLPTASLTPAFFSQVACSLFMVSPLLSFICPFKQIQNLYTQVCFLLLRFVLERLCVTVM
Conditions: protein: recombinant; tags: N-terminal GST; dsDNA, one strand shown. The procedure, abridged:
as §1

The target of another test is T10, ETV2 (Homo sapiens, UniProt O00321 1-342).
T10 sequence: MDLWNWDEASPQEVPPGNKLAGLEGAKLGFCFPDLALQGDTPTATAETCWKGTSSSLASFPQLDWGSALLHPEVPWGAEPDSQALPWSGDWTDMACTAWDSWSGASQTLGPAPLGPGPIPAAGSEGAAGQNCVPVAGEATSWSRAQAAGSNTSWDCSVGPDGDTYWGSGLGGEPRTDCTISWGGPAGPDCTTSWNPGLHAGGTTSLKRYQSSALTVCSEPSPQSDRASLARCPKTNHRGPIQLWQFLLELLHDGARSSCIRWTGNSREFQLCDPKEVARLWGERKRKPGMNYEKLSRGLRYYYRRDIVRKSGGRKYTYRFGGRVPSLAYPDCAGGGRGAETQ
Conditions: protein: recombinant; tags: N-terminal GST; dsDNA, one strand shown. The essentials: as §1

The next test concerns the target T11, ELF3 (Homo sapiens, UniProt P78545 1-371).
T11 sequence: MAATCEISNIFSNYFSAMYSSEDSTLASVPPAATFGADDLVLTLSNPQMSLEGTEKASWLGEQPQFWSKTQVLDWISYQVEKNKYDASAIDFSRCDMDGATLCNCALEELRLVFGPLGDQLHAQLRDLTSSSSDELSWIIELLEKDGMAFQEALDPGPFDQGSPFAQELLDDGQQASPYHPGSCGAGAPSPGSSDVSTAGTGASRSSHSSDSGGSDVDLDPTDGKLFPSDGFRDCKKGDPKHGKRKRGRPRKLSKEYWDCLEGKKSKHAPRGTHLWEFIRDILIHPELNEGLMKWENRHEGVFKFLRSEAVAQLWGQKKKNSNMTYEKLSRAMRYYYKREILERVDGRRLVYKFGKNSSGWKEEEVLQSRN
The following applies: protein: recombinant; tags: N-terminal GST; dsDNA, one strand shown. The essentials: as §1

Another test concerns the target CRX (Homo sapiens, UniProt O43186 1-299). Conditions: protein: recombinant; tags: N-terminal GST; dsDNA, one strand shown. The essentials:
as §1

For another test, the target named is ETV1 (Homo sapiens, UniProt P50549 1-477). Conditions: protein: recombinant; tags: N-terminal GST; dsDNA, one strand shown. The essentials: as §1
Chain of ETV1 (P50549 whole entry): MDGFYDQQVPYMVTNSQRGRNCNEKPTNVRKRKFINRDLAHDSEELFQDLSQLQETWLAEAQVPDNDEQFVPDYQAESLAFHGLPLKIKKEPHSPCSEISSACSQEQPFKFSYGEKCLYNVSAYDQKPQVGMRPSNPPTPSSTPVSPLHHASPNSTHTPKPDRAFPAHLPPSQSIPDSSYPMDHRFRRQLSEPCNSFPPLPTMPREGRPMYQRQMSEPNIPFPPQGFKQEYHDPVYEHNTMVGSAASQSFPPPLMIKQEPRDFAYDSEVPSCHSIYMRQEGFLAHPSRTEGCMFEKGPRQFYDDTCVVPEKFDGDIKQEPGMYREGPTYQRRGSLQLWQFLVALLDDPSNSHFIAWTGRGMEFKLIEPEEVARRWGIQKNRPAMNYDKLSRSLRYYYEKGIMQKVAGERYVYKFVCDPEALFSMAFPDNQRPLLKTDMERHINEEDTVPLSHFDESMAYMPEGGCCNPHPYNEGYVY

Chain of ELF4 (Q99607 whole entry): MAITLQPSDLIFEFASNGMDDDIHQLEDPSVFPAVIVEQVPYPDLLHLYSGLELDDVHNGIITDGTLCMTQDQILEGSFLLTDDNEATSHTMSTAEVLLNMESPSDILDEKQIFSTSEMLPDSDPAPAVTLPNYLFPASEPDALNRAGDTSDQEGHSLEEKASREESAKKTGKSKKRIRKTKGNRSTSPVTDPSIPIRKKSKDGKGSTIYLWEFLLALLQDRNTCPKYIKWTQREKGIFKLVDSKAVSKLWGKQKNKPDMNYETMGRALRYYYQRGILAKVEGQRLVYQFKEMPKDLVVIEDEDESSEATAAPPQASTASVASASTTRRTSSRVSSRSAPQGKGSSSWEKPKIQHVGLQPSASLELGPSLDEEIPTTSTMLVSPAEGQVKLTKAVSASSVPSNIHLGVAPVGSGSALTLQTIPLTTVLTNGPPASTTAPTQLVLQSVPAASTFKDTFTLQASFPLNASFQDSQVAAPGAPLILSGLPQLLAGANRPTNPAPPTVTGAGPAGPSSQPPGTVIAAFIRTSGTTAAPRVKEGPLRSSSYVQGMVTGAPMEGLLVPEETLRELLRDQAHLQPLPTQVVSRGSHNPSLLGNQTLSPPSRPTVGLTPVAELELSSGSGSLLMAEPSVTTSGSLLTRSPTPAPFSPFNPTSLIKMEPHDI
Chain of ETV5 (P41161 whole entry): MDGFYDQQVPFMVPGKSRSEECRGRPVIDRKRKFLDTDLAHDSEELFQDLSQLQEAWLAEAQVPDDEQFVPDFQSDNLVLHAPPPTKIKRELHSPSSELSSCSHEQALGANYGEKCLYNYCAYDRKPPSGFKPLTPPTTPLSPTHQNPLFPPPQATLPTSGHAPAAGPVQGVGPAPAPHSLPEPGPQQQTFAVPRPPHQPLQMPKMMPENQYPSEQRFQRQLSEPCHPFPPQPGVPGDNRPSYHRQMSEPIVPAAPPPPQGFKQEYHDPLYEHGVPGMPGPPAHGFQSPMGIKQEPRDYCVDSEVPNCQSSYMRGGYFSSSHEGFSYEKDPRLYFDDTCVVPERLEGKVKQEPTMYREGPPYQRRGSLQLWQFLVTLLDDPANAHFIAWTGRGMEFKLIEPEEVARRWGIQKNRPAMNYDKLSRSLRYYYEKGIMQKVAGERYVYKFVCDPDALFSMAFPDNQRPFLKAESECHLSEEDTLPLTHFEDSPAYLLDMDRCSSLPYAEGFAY
Chain of CRX (O43186 whole entry): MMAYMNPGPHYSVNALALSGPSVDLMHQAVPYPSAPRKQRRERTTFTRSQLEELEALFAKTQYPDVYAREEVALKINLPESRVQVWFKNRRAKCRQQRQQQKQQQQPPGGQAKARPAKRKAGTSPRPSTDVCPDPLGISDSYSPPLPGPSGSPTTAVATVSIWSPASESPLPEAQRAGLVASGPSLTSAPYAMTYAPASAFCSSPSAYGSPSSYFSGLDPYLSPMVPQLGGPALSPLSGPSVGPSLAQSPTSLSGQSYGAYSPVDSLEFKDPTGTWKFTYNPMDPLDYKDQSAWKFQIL
Chain of HSF1 (Q00613 whole entry): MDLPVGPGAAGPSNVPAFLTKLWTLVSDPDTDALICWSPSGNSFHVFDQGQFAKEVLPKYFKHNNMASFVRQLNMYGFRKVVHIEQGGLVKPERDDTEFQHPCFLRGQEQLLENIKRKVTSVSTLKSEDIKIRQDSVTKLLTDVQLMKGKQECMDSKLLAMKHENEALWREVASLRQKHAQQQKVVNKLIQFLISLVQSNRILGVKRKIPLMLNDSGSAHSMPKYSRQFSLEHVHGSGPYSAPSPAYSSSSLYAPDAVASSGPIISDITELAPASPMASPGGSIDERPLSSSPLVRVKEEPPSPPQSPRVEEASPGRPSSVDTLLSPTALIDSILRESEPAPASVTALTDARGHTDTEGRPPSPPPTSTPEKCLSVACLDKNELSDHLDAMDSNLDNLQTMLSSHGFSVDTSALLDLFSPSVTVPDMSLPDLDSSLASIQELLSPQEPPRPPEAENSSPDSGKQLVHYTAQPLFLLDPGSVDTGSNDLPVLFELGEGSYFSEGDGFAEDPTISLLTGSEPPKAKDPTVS
Chain of ELF1 (P32519 whole entry): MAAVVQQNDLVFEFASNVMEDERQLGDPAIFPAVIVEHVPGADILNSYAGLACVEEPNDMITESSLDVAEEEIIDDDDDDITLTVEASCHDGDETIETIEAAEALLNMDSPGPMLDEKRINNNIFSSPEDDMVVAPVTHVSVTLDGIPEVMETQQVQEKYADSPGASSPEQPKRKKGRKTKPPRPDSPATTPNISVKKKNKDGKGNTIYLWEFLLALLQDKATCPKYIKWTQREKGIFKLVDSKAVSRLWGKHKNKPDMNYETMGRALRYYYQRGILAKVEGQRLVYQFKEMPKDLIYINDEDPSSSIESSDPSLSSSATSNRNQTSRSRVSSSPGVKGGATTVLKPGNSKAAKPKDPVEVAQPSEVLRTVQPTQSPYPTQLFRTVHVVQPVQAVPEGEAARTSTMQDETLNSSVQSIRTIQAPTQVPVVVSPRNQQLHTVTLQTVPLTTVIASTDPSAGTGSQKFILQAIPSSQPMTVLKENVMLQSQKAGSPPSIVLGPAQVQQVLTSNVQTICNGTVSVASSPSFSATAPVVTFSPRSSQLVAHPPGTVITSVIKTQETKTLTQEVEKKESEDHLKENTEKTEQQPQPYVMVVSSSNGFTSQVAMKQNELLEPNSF

As for TTGTCC, the binding signal in the test with FLI1 was 1.47 fold enrichment (6-mer frequency, TF over GST control); in the test with ELK1, 1.32 fold enrichment (6-mer frequency, TF over GST control); in the test with GABPA, 1.41 fold enrichment (6-mer frequency, TF over GST control); in the test with ERG it was 1.4 fold enrichment (6-mer frequency, TF over GST control); in the test with ELF1, 1.3 fold enrichment (6-mer frequency, TF over GST control); with EHF, 1.31 fold enrichment (6-mer frequency, TF over GST control). Moreover, the binding signal was 1.17 fold enrichment (6-mer frequency, TF over GST control) with SPI1; 1.34 fold enrichment (6-mer frequency, TF over GST control) in the test with SPIB; 1.43 fold enrichment (6-mer frequency, TF over GST control) with ELK3; 1.34 fold enrichment (6-mer frequency, TF over GST control) with FEV; 1.42 fold enrichment (6-mer frequency, TF over GST control) with ETV5; 1.16 fold enrichment (6-mer frequency, TF over GST control) in the test with HSF1. Moreover, the binding signal with SPIC is 1.3 fold enrichment (6-mer frequency, TF over GST control); in the test with ELF4 it was 1.26 fold enrichment (6-mer frequency, TF over GST control); with ELK4 it was 1.29 fold enrichment (6-mer frequency, TF over GST control); in the test with ETV2 it was 1.56 fold enrichment (6-mer frequency, TF over GST control); in the test with ELF3, 1.24 fold enrichment (6-mer frequency, TF over GST control); with CRX it was 1.16 fold enrichment (6-mer frequency, TF over GST control). In addition, the binding signal in the test with ETV1 was 1.23 fold enrichment (6-mer frequency, TF over GST control).
